# Hit rate of the full screen: of about 11,000 compounds, about 310 (2.8%) were called active. Cut-off read from the data, not from the text of the source: active = activity change below about -85%; inactive = the rest. The full list was thinned out, with actives kept by preference.
# Test system: intestinal alkaline phosphatase [Mus musculus]
# Assay: activators of mouse IAP, confirmation, biochemical, luminescence, single concentration (AID 434970)
# Settings: purified mouse IAP, CDP-Star luminescence, 30 min, at 10 µM; activation factor: measured here: IAP activation factor, stronger effect = higher value; activity change, negative = activation: stronger effect = lower value
Compound,activation factor,"activity change, negative = activation"
CCc1cc(Cn2nc(-c3ccccc3)cc2C(=O)NCc2cccs2)on1,1.89,-88.9% (inactive)
C[C@@H]1CN([C@@H](C)CO)C(=O)c2cccc(NC(=O)Nc3ccc(F)cc3)c2O[C@@H]1CN(C)Cc1ccc(Oc2ccccc2)cc1,2.17,-117% (active)
N#Cc1ccc(N2CCN(c3ccc(F)cc3)CC2)cc1,0.995,0.5% (inactive)
Cc1cc(Cn2nc(-c3ccccc3)cc2C(=O)NCc2cccc(C(F)(F)F)c2)on1,2.25,-125% (active)
Cc1cc(=O)n(CCO)c(O)c1C#N,1.02,-1.65% (inactive)
COC(=O)c1ccccc1NC(=O)CCS(=O)(=O)c1ccc(Br)s1,1.05,-5% (inactive)
Cc1cc(C)c2c(n1)sc1c(=O)[nH]c(SCc3ccccc3)nc12,0.801,19.9% (inactive)
COc1ccc(C2CC(c3cccc(C(F)(F)F)c3)=NN2c2ccc(S(N)(=O)=O)cc2)cc1 (configuration not stated),1.51,-50.8% (inactive)
CN(c1cccc(NC(=O)Nc2ccc(Cl)cc2)c1)S(C)(=O)=O,1.91,-91.2% (inactive)
CC[C@]12c3[nH]c4cc(-c5ccco5)ccc4c3CCN1C(=O)[C@@H](CC(=O)NCC13CC4CC(CC(C4)C1)C3)C[C@@H]2C(=O)N1CCN(C(=O)C2CC2)CC1,0.989,1.05% (inactive)
CCNc1nc(NC(C)(C)C)nc(SC(C(C)=O)C(C)=O)n1,1.04,-4.2% (inactive)
O=S(=O)(Nc1ccc(Cl)c(C(F)(F)F)c1)c1cnc[nH]1,0.887,11.3% (inactive)
CNC(=O)CCC(=O)Nc1ccc(C(=O)OC)cc1,0.98,2.05% (inactive)
CCOC(=O)C1CCCN(C(=O)Cc2ccc(OC)c(OC)c2)C1 (configuration not stated),1,-0.35% (inactive)
CCCCC1=CC2=C(c3ccco3)C(=O)C(C)(OC(=O)c3ccc(OC)cc3)C(=O)C2=CN1Cc1ccc2c(c1)OCO2 (configuration not stated),0.503,49.7% (inactive)
O=C(Nc1ccc(Cl)c(C(F)(F)F)c1)NC1CC2CCCC(C1)N2Cc1ccccc1 (configuration not stated),7.69,-669% (active)
COc1ccc(Nc2nc(-c3cccs3)cs2)cc1,0.881,11.9% (inactive)
Cn1nc(OCc2ccccc2)ccc1=O,0.947,5.35% (inactive)

Compound,activation factor,"activity change, negative = activation"
Cc1cc(NC(=O)Nc2ccc(Cl)cc2)n(-c2ccccc2)n1,2.07,-107% (active)
CCN(CC)c1nc(N)c2c(N)n(-c3ccccc3C)c(=S)c(C#N)c2c1C#N,0.823,17.8% (inactive)
CCOC(=O)c1cccc(NC(=O)Nc2cc(OC)ccc2OC)c1,1.69,-68.8% (inactive)
Cc1ccc(CNC(=S)NC2CCC(C(C)(C)C)CC2)cc1 (configuration not stated),2,-99.9% (active)
CCOC(=O)C1=CN(Cc2cccc(F)c2)S(=O)(=O)NC1c1ccc(F)c(Cl)c1 (configuration not stated),0.881,11.9% (inactive)
O=C1CC(c2nc3ccccc3[nH]2)CN1c1ccccc1 (configuration not stated),0.951,4.9% (inactive)
O=C(Nc1ccc(Cl)cc1)Nc1ccc(-c2cnco2)cc1,1.34,-34.5% (inactive)
NC(=O)NC[C@@H]1CC[C@@H](Cc2ccc(-c3ccccc3)cc2)O1,1.01,-0.6% (inactive)
Cc1[nH]c2ccccc2c1C(=O)COC(=O)C1CC(=O)N(Cc2ccco2)C1 (configuration not stated),1.14,-13.6% (inactive)
O=C(NCC1CC1)C1CCCN(S(=O)(=O)c2ccc(-n3cnnn3)cc2)C1 (configuration not stated),1.01,-0.9% (inactive)
CCCCNC(=S)Nc1ccc(Oc2ccccc2)cc1,1.71,-70.5% (inactive)
CC[C@H](C)[C@@H](C(=O)NCCCCCCCCCCC(=O)N1CCN(C(=O)OC(C)(C)C)CC1)n1cc(CCCCN=C(NC(=O)OC(C)(C)C)NC(=O)OC(C)(C)C)nn1,2.29,-128% (active)
COc1cccc(NC(=O)NC2CCN(Cc3nnnn3Cc3ccc4c(c3)OCO4)CC2)c1,1.58,-58.1% (inactive)
O=C(N/N=C/c1ccc([N+](=O)[O-])o1)c1ccccc1NS(=O)(=O)c1cccs1,0.375,62.5% (inactive)
Cc1cc2nc(C)n(CCCNC(=O)Nc3cccc4ccccc34)c2cc1C,2.18,-118% (active)
O=C(Nc1ccc(Cl)cc1F)c1cc(S(=O)(=O)N2CCCCC2)ccc1F,1.11,-11.5% (inactive)
S=C(NCc1ccccc1)NCc1ccc(CNC(=S)NCc2ccccc2)cc1,1.39,-39.4% (inactive)
CC(C)[C@H]1COCCS(=O)(=O)N1Cc1ccccc1-c1cccc2c1oc1ccccc12,0.927,7.3% (inactive)

# Source: PubChem BioAssay AID434970 (Sanford-Burnham Center for Chemical Genomics, 2010)
